# miR122 inh: miR-122 suppressors via Renilla sensor increase, primary screen, cell-based, Huh7 psiCHECK-miR122, Renilla luciferase, single point; 340,000 tested, 0.14% active; AID 623901, 2012; 48 h; activation, % at 12.5 µM;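 active means mean activation of 30% or more, with every replicate also reaching 30%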;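 further: higher luciferase signal means stronger suppression of miR-122 activity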
# A number is an active result; . = inactive. The entries come from a sample that favours hits as a whole.
SMILES,miR122 inh
COCC(=O)N(C)C[C@@H]1Oc2ncc(/C=C/c3ccccc3)cc2C(=O)N([C@H](C)CO)C[C@@H]1C,.
CC1CCN(CCc2nc3cc(NC(=O)Nc4ccccc4)ccc3n2C)CC1,31
CO[C@@H]1CN(C)C(=O)c2ccc(NC(=O)NC(C)C)cc2OC[C@@H](C)NC[C@@H]1C,.
C[C@H](CO)N1C[C@H](C)[C@@H](CN(C)C(=O)c2cccc(F)c2)Oc2ncc(-c3cccc(F)c3)cc2C1=O,.
COC(=O)C[C@H]1CC[C@H]2[C@H](COc3ccc(NS(=O)(=O)c4ccc(F)cc4)cc3C(=O)N2C)O1,37
CC(C)C#Cc1cnc2c(c1)C(=O)N([C@H](C)CO)C[C@@H](C)[C@@H](CN(C)Cc1ccccn1)O2,.
C[C@H]1CN([C@@H](C)CO)C(=O)c2cc(-c3cccc(C(=O)N(C)C)c3)cnc2O[C@H]1CN(C)S(=O)(=O)c1ccc(F)cc1,.
C[C@@H](O)C#Cc1ccc2c(c1)O[C@H](CN(C)Cc1cncnc1)[C@@H](C)CN([C@@H](C)CO)S2(=O)=O,.
CCCNC(=O)N(C)C[C@@H]1Oc2ncc(C#C[C@@H](C)O)cc2C(=O)N([C@H](C)CO)C[C@H]1C,.
C[C@H](CO)N1C[C@H](C)[C@H](CN(C)C(=O)c2ccccn2)Oc2ncc(-c3ccc(F)cc3)cc2C1=O,.
C[C@@H]1CN([C@H](C)CO)C(=O)c2cc(C#Cc3ccc(F)cc3)cnc2O[C@@H]1CN(C)CC1CCOCC1,.
C[C@@H]1CN([C@H](C)CO)C(=O)c2cc(C#Cc3ccccn3)cnc2O[C@H]1CN(C)Cc1cccnc1,.
CN(C[C@@H]1[C@@H](c2ccccc2)[C@@H](CO)N1Cc1ccccn1)S(C)(=O)=O,.
CC(=O)N(C[C@@H]1N[C@@H](CO)[C@H]1c1ccc(-c2ccccc2)cc1)C(C)C,67
COc1ccc(CN(C)C[C@@H]2Oc3ccc(NC(=O)C4CCCCC4)cc3CC(=O)N([C@@H](C)CO)C[C@H]2C)cc1,.
CCCNC(=O)N(C)C[C@H]1Oc2ncc(/C=C/c3ccccc3)cc2C(=O)N([C@@H](C)CO)C[C@H]1C,.
O=C(Cc1ccccc1)N1C[C@@H]2[C@H](c3ccccc31)[C@H](CO)N2C(=O)Nc1ccc(F)cc1,.
Cc1noc(C)c1NC(=O)N(C)C[C@H]1Oc2ncc(C#CCC(C)C)cc2C(=O)N([C@@H](C)CO)C[C@H]1C,.
C[C@H](CO)N1C[C@H](C)[C@@H](CN(C)C(=O)C2CCOCC2)Oc2cc(C#Cc3ccncc3)ccc2S1(=O)=O,33.6
COc1cccc(C#Cc2ccc3c(c2)O[C@H](CN(C)C(=O)CN2CCOCC2)[C@H](C)CN([C@H](C)CO)S3(=O)=O)c1,.
COc1cccc(-c2cnc3c(c2)C(=O)N([C@H](C)CO)C[C@H](C)[C@H](CN(C)S(=O)(=O)c2ccc(F)cc2)O3)c1,.
CCCN(C)C[C@H]1Oc2ncc(C#CC3CCCCC3)cc2C(=O)N([C@H](C)CO)C[C@H]1C,.
C[C@H](O)C#Cc1ccc2c(c1)O[C@H](CN(C)Cc1ccc(-c3ccccc3)cc1)[C@@H](C)CN([C@H](C)CO)S2(=O)=O,49
CC(C)NC(=O)Nc1ccc2c(c1)C(=O)N(C)[C@@H]1CC[C@@H](CC(=O)NCC(F)(F)F)O[C@@H]1CO2,37
C[C@@H]1CN([C@@H](C)CO)C(=O)Cc2cc(NC(=O)C3CCCCC3)ccc2O[C@H]1CN(C)Cc1ccc(-c2ccccc2)cc1,33
SMILES,miR122 inh
C[C@@H]1CN([C@H](C)CO)S(=O)(=O)c2ccc(C#CCN(C)C)cc2O[C@H]1CN(C)CC1CCCC1,.
C[C@@H]1CN([C@@H](C)CO)C(=O)c2cc(C#Cc3ccccc3)cnc2O[C@H]1CN(C)Cc1ccccn1,.
Cc1noc(C)c1NC(=O)N(C)C[C@@H]1Oc2cc(C#CCC(C)C)ccc2S(=O)(=O)N([C@@H](C)CO)C[C@@H]1C,.
Cc1ccc(-c2cnc3c(c2)C(=O)N([C@@H](C)CO)C[C@@H](C)[C@H](CN(C)C(=O)Cc2cccnc2)O3)cc1,.
C/C=C/c1ccc2c(c1)O[C@@H](CN(C)S(C)(=O)=O)[C@H](C)CN([C@@H](C)CO)S2(=O)=O,.
Cc1ccc(-c2cnc3c(c2)C(=O)N([C@@H](C)CO)C[C@@H](C)[C@H](CN(C)C(=O)c2ccncc2)O3)cc1,.
Cc1ccc(S(=O)(=O)Nc2ccc(C(=O)NCc3ccccn3)cc2)cc1,.
C[C@@H]1CN([C@@H](C)CO)C(=O)c2cc(-c3ccc(F)cc3)cnc2O[C@@H]1CN(C)Cc1cccnc1,.
COCC(=O)N(C)C[C@H]1Oc2ncc(C#Cc3ccccc3OC)cc2C(=O)N([C@H](C)CO)C[C@@H]1C,.
COc1cc(Cl)cc(/C=N\NC(=O)c2ccc3c(c2)OCO3)c1O,40.5
COc1ccccc1-c1ccc2c(c1)O[C@H](CN(C)S(=O)(=O)c1ccc(C)cc1)[C@H](C)CN([C@H](C)CO)S2(=O)=O,.
C[C@@H]1CN([C@H](C)CO)C(=O)c2cc(-c3cncnc3)cnc2O[C@H]1CN(C)CC1CCOCC1,.
CCC(=O)N(C)C[C@H]1Oc2ncc(C#Cc3ccc(OC)cc3)cc2C(=O)N([C@H](C)CO)C[C@H]1C,.
CO[C@H]1CN(C)C(=O)c2ccc(NC(=O)NC(C)C)cc2OC[C@@H](C)NC[C@H]1C,.
C[C@H]1CN([C@@H](C)CO)S(=O)(=O)c2ccc(-c3ccccc3)cc2O[C@H]1CN(C)Cc1ccccc1C(=O)O,.
C[C@H](CO)N1C[C@H](C)[C@H](CN(C)C(=O)Cc2cccnc2)Oc2cc(-c3cncnc3)ccc2S1(=O)=O,.
C[C@H](CO)N1C[C@H](C)[C@H](CN(C)C(=O)C2CC2)Oc2cc(C#CC3CC3)ccc2S1(=O)=O,.
C[C@H](CO)N1C[C@H](C)[C@@H](CN(C)Cc2cccnc2)Oc2cc(C#C[C@@H](C)O)ccc2S1(=O)=O,.
COc1ccccc1-c1ccc2c(c1)O[C@H](CN(C)C(C)=O)[C@H](C)CN([C@H](C)CO)S2(=O)=O,.
CCCCNc1cc(C)nc(NCc2ccccc2)n1,41
CCCC(=O)Nc1ccc2c(c1)OC[C@@H](C)N(C)C[C@@H](C)[C@@H](OC)CN(C)C2=O,.
C[C@H](CO)N1C[C@H](C)[C@@H](CN(C)C)Oc2ncc(C#CC3CC3)cc2C1=O,.
CCC(=O)N1[C@H](CO)[C@H](c2ccccc2)[C@@H]1CN(CC)C(=O)c1ccccc1,36
COc1ccc(-c2ccc3c(c2)O[C@H](CN(C)C(=O)c2ccccc2F)[C@H](C)CN([C@@H](C)CO)S3(=O)=O)cc1,.
COc1ccc(C(=O)Nc2ccc3c(c2)OC[C@@H](C)N(C)C[C@H](C)[C@@H](OC)CN(C)C3=O)cc1,.
C[C@H](CO)N1C[C@H](C)[C@H](CN(C)C(=O)C2CCCCC2)Oc2ncc(-c3ccccc3F)cc2C1=O,.
C/C=C/c1ccc2c(c1)O[C@H](CN(C)C(=O)Nc1ccc(OC)cc1)[C@@H](C)CN([C@@H](C)CO)S2(=O)=O,.
CO[C@@H]1CN(C)C(=O)c2cc(NC(=O)Cc3ccccc3)ccc2OC[C@@H](C)N(C)C[C@H]1C,.
CCC(=O)Nc1ccc(S(=O)(=O)NCCc2ccccc2)cc1,.
CO[C@H]1CN(C)C(=O)c2cc(NS(=O)(=O)CC(F)(F)F)ccc2OC[C@H](C)N(C)C[C@H]1C,.
